According to publication PMC7862700, “An all-to-all approach to the identification of sequence-specific readers for epigenetic DNA modifications on cytosine”:

Tests used:
Assay in all cases: DAPPL (digital affinity profiling via proximity ligation, sequencing); 10 mM Tris-HCl pH 7.5, 50 mM NaCl, 1 mM DTT, 4% glycerol, room temperature, 30 min; GST-TFs on glutathione beads, 16-mer random dsDNA library, 0.1% formaldehyde crosslink after washing; high values mean tight binding
Settings in all cases: protein: recombinant; tags: N-terminal GST; dsDNA, one strand shown
FEV = target: T1, FEV (Homo sapiens, UniProt Q99581 1-238)
T1 sequence: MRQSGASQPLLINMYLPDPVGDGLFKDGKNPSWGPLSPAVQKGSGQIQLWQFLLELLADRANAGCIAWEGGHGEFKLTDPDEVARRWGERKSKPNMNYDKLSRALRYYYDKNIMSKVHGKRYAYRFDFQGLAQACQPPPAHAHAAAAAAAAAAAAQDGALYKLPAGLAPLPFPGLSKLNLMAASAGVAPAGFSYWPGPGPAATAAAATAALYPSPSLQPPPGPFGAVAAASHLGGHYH
Procedure, shortened: (§1)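 GST fusions of human transcription factors were expressed in yeast and captured with glutathione beads. Once given DNA barcodes and pooled alongside a tag-only sample, they were incubated for 30 min at room temperature with 200 nmole of a random double-stranded 16-mer DNA library in Tris/NaCl/DTT/glycerol buffer, then washed, crosslinked (0.1% formaldehyde), proximity-ligated, PCR-amplified and sequenced on an Illumina NextSeq500. The binding signal of each hexamer is its read frequency for a factor divided by its frequency for the tag-only sample.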

ETV5 = ETV5 (Homo sapiens, UniProt P41161 1-510)
Procedure, shortened: as §1

SPIC = target: T2, SPIC (Homo sapiens, UniProt Q8N5J4 1-248)
T2 sequence: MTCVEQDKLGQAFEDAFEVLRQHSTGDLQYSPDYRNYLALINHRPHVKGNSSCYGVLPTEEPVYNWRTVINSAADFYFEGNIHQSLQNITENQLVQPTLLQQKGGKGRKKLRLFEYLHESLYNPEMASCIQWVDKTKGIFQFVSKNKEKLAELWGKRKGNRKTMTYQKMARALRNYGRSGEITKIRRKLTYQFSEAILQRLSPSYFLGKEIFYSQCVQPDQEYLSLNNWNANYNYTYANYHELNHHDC
Procedure, shortened: as §1

ELF4 = ELF4 (Homo sapiens, UniProt Q99607 1-663)
Procedure, shortened: as §1

ELK4 = target: T3, ELK4 (Homo sapiens, UniProt P28324-2 1-405)
T3 sequence: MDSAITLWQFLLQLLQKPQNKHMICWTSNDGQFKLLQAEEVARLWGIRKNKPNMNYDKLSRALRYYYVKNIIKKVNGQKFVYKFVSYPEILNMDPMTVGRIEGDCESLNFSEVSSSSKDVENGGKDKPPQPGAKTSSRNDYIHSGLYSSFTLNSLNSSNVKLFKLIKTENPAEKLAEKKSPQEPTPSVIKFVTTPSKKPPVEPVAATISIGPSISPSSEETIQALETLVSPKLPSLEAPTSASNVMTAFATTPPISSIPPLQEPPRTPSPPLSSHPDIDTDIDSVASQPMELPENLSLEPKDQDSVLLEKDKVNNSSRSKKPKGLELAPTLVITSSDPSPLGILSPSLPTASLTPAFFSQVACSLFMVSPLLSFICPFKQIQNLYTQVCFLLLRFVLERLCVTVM
Procedure, shortened: as §1

ETV2 = target: T4, ETV2 (Homo sapiens, UniProt O00321 1-342)
T4 sequence: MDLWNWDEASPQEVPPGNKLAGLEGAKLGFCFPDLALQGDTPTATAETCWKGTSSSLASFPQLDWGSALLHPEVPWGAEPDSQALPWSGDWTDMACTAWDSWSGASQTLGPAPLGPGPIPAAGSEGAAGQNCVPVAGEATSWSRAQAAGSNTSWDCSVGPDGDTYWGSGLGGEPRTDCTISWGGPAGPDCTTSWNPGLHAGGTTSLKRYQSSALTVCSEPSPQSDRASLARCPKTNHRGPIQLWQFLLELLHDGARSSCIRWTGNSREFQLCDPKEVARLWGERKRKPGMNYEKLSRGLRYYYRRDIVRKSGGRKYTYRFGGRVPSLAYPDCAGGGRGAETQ
Procedure, shortened: as §1

ELF3 = target: T5, ELF3 (Homo sapiens, UniProt P78545 1-371)
T5 sequence: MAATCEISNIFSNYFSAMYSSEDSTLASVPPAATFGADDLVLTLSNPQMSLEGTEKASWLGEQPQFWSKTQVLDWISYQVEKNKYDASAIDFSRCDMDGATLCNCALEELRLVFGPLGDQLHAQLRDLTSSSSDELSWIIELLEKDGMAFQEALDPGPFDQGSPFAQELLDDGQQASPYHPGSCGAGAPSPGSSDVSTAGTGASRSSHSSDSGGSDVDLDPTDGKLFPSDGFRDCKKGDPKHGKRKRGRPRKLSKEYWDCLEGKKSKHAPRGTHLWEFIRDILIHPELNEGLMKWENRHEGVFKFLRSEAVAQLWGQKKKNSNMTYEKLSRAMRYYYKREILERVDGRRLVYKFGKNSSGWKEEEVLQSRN
Procedure, shortened: as §1

ETV1 = ETV1 (Homo sapiens, UniProt P50549 1-477)
Procedure, shortened: as §1

ERF = target: T6, ERF (Homo sapiens, UniProt P50548 1-548)
T6 sequence: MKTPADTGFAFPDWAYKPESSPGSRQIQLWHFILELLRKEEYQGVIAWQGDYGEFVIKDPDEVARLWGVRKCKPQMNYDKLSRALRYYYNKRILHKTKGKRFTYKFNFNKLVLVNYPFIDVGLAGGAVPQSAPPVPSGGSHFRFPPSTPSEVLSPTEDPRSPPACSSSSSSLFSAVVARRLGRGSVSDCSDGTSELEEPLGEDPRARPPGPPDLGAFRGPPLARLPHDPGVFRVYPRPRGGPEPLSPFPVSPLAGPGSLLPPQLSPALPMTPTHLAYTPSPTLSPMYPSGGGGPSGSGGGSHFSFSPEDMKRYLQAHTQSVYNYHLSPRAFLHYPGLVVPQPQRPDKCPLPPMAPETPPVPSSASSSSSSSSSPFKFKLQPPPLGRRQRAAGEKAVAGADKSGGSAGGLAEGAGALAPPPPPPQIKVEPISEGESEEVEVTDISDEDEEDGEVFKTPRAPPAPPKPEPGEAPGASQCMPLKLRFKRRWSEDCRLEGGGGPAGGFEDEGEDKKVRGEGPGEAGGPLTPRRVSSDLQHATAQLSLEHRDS
Procedure, shortened: as §1

ETV3L = target: T7, ETV3L (Homo sapiens, UniProt Q6ZN32 1-361)
T7 sequence: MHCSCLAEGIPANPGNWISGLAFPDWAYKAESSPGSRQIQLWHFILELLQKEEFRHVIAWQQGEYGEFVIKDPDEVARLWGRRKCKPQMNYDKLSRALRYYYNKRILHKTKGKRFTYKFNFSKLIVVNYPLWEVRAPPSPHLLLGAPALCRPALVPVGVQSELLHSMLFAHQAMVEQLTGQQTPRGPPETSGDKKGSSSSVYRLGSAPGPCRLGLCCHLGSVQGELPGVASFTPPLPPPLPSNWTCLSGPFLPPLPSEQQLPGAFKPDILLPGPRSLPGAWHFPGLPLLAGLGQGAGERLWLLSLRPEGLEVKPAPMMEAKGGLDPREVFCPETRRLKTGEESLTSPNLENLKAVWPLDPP
Procedure, shortened: as §1

ETS2 = target: T8, ETS2 (Homo sapiens, UniProt P15036 1-469)
T8 sequence: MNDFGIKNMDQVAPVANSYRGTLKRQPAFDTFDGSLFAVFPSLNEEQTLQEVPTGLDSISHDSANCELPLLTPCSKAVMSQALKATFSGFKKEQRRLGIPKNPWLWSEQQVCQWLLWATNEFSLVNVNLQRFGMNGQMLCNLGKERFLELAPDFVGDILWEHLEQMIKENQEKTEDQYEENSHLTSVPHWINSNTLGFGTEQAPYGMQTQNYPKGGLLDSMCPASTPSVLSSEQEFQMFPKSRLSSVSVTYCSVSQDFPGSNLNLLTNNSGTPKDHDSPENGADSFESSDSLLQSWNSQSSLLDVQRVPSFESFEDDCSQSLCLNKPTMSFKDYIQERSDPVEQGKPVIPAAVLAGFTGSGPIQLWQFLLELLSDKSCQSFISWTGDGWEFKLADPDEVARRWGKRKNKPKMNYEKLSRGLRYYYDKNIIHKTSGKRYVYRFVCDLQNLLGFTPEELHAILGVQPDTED
Procedure, shortened: as §1

SPDEF = target: T9, SPDEF (Homo sapiens, UniProt O95238 1-335)
T9 sequence: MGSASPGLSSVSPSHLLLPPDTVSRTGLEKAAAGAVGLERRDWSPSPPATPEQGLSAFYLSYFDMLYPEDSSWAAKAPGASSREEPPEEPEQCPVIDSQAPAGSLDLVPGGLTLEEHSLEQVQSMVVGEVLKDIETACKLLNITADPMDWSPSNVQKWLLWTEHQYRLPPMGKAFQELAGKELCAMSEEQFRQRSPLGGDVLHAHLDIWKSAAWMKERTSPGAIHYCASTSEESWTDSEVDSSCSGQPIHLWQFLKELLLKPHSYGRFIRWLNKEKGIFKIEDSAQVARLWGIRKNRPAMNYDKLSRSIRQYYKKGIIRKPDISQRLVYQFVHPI
Procedure, shortened: as §1

ETV7 = target: T10, ETV7 (Homo sapiens, UniProt Q9Y603 1-341)
T10 sequence: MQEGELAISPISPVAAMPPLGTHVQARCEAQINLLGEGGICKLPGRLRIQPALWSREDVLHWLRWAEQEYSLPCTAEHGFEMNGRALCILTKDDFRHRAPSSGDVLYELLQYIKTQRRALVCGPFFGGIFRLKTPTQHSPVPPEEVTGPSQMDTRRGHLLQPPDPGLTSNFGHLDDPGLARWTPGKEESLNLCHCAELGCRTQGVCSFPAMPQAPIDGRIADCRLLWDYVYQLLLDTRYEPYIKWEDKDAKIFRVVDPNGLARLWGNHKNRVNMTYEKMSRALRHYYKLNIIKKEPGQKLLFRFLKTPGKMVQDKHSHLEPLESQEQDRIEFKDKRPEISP
Procedure, shortened: as §1

ELF5 = target: T11, ELF5 (Homo sapiens, UniProt Q9UKW6-2 1-255)
T11 sequence: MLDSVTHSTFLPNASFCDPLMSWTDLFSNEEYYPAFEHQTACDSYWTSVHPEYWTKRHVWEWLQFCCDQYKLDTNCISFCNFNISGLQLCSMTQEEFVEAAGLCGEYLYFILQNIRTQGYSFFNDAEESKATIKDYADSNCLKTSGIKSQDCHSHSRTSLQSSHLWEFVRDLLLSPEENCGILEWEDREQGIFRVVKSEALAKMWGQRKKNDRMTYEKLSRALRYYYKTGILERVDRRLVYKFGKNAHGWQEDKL
Procedure, shortened: as §1

ETV3 = target: T12, ETV3 (Homo sapiens, UniProt P41162-2 1-143)
T12 sequence: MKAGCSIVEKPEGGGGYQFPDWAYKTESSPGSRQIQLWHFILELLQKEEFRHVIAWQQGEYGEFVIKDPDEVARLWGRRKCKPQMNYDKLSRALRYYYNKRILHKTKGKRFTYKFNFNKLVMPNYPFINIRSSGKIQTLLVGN
Procedure, shortened: as §1

ETV6 = ETV6 (Homo sapiens, UniProt P41212 1-452)
Procedure, shortened: as §1

ETV1, sequence (P50549 whole entry): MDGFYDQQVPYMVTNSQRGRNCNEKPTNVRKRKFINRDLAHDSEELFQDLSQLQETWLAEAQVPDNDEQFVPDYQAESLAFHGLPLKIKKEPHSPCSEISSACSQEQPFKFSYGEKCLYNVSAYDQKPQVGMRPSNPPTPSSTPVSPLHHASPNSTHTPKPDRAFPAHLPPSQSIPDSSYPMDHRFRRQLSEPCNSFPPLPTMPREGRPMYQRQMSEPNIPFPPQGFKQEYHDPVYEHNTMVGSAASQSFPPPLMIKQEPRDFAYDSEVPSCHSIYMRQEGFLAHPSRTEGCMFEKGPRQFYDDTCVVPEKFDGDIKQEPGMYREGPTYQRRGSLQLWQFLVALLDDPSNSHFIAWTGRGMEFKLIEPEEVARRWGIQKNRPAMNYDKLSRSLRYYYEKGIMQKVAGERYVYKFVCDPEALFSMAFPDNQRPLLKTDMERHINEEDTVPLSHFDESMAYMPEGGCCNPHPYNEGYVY
ETV5, sequence (P41161 whole entry): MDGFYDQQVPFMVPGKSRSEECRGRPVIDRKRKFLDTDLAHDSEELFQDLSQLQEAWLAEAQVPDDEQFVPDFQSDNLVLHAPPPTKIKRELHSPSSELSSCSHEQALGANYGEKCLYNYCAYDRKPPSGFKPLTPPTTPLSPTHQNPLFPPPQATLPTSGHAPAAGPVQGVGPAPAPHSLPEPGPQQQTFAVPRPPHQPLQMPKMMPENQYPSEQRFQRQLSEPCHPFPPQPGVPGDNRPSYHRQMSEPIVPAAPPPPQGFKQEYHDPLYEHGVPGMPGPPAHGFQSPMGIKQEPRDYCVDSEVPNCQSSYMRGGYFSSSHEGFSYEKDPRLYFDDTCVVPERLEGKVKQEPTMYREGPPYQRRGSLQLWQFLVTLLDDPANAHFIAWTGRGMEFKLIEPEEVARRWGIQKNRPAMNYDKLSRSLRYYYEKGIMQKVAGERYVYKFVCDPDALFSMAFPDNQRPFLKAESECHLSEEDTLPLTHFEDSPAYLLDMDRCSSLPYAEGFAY
ETV6, sequence (P41212 whole entry): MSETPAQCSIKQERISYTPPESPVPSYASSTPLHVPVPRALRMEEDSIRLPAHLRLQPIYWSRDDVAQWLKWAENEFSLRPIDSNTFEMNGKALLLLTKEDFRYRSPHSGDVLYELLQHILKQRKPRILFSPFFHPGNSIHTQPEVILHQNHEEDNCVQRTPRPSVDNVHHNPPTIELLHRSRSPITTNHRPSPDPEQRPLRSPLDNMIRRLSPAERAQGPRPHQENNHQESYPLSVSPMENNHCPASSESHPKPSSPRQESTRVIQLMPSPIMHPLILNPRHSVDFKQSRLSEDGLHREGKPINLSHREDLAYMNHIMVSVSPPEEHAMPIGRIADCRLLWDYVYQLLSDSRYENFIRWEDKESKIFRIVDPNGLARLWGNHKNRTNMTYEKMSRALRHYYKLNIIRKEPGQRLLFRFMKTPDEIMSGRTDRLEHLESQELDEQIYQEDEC
ELF4, sequence (Q99607 whole entry): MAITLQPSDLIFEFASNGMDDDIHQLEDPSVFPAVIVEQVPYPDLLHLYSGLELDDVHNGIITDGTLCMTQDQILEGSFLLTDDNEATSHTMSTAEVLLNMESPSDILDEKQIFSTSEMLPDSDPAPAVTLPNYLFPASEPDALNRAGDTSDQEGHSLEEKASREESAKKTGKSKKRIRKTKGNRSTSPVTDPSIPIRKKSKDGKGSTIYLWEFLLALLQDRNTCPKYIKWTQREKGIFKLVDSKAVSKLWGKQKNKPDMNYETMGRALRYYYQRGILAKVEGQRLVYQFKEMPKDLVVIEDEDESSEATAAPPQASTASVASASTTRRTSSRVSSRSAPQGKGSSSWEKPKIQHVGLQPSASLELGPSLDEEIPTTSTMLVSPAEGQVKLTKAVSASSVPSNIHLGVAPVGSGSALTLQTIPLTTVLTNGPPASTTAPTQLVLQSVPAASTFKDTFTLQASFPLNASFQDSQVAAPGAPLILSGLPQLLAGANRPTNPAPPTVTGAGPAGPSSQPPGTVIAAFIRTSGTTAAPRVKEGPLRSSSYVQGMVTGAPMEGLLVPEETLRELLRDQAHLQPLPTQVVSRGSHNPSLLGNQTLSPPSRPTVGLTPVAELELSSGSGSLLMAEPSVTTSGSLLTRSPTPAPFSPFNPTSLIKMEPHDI

Sequence	binding signal (FEV)	binding signal (ETV5)	binding signal (SPIC)	binding signal (ELF4)	binding signal (ELK4)	binding signal (ETV2)	binding signal (ELF3)	binding signal (ETV1)	binding signal (ERF)	binding signal (ETV3L)	binding signal (ETS2)	binding signal (SPDEF)	binding signal (ETV7)	binding signal (ELF5)	binding signal (ETV3)	binding signal (ETV6)
GCCACT	1.31 fold enrichment (6-mer frequency, TF over GST control)	1.2 fold enrichment (6-mer frequency, TF over GST control)	1.12 fold enrichment (6-mer frequency, TF over GST control)	1.21 fold enrichment (6-mer frequency, TF over GST control)	1.24 fold enrichment (6-mer frequency, TF over GST control)	1.15 fold enrichment (6-mer frequency, TF over GST control)	1.1 fold enrichment (6-mer frequency, TF over GST control)	1.22 fold enrichment (6-mer frequency, TF over GST control)	1.16 fold enrichment (6-mer frequency, TF over GST control)	1.07 fold enrichment (6-mer frequency, TF over GST control)	1.19 fold enrichment (6-mer frequency, TF over GST control)	1.15 fold enrichment (6-mer frequency, TF over GST control)	1.12 fold enrichment (6-mer frequency, TF over GST control)	1.16 fold enrichment (6-mer frequency, TF over GST control)	1.16 fold enrichment (6-mer frequency, TF over GST control)	1.21 fold enrichment (6-mer frequency, TF over GST control)
GGATGT	2.08 fold enrichment (6-mer frequency, TF over GST control)	1.77 fold enrichment (6-mer frequency, TF over GST control)	1.41 fold enrichment (6-mer frequency, TF over GST control)	1.39 fold enrichment (6-mer frequency, TF over GST control)	1.36 fold enrichment (6-mer frequency, TF over GST control)	1.44 fold enrichment (6-mer frequency, TF over GST control)	1.61 fold enrichment (6-mer frequency, TF over GST control)	1.69 fold enrichment (6-mer frequency, TF over GST control)	1.41 fold enrichment (6-mer frequency, TF over GST control)	1.63 fold enrichment (6-mer frequency, TF over GST control)	1.72 fold enrichment (6-mer frequency, TF over GST control)	3.07 fold enrichment (6-mer frequency, TF over GST control)	1.45 fold enrichment (6-mer frequency, TF over GST control)	1.87 fold enrichment (6-mer frequency, TF over GST control)	1.78 fold enrichment (6-mer frequency, TF over GST control)	1.66 fold enrichment (6-mer frequency, TF over GST control)
CACTAC	1.35 fold enrichment (6-mer frequency, TF over GST control)	1.3 fold enrichment (6-mer frequency, TF over GST control)	1.14 fold enrichment (6-mer frequency, TF over GST control)	1.27 fold enrichment (6-mer frequency, TF over GST control)	1.37 fold enrichment (6-mer frequency, TF over GST control)	1.34 fold enrichment (6-mer frequency, TF over GST control)	1.3 fold enrichment (6-mer frequency, TF over GST control)	1.21 fold enrichment (6-mer frequency, TF over GST control)	1.33 fold enrichment (6-mer frequency, TF over GST control)	1.29 fold enrichment (6-mer frequency, TF over GST control)	1.31 fold enrichment (6-mer frequency, TF over GST control)	1.14 fold enrichment (6-mer frequency, TF over GST control)	1.27 fold enrichment (6-mer frequency, TF over GST control)	1.26 fold enrichment (6-mer frequency, TF over GST control)	1.26 fold enrichment (6-mer frequency, TF over GST control)	1.24 fold enrichment (6-mer frequency, TF over GST control)
